Active and inactive are the calls of the source. The calls were made as follows: active = hit-call score of the fitted dose curve at least 0.9, where 1 is the maximum; inactive = score below 0.9.

Read-out in the first experiment: Plasminogen activator inhibitor-1 (PAI1), SERPINE1 (gene 5054)
Description: BSK_hDFCGF_PAI1: BioMAP Diversity Plus: hDFCGF Assay for Plasminogen activator inhibitor-1 (PAI1) Biomarker Activity (AID 2283066). Particulars: primary human foreskin fibroblasts; actives raise or lower the signal. Summed up:
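Human foreskin fibroblasts in the hDFCGF system were dosed with compound for 24 h; PAI-1 was quantified by ELISA. Bidirectional curve fitting used DMSO as negative control and baseline.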
As to `COc1cc2c(c(OC)c1OC)-c1ccc(OC)c(=O)cc1[C@@H](NC(C)=O)CC2`, the result was inactive.

For the compound `OCCC(F)(F)C(F)(F)C(F)(F)C(F)(F)F`, the outcome was inactive. The same measure, in the same setting: for `O=C(O)c1cccc(C(=O)O)c1` the value was “inactive”. In the case of `CNC(C)=O`, the outcome was inactive. Take `CCCCCCCC1CCC(=O)O1` (configuration not stated): the result was inactive. For the compound `O=C1CN(N=Cc2ccc([N+](=O)[O-])o2)C(=O)N1`, the outcome was inactive. For `COS(C)(=O)=O`, the result was inactive. Same read-out and setting: with `S=P(N1CC1)(N1CC1)N1CC1` the entry was “inactive”; with `C[C@@H](Oc1ccc(CNC(=O)c2cccnc2Oc2ccc3c(c2)OCO3)c(F)c1)C(=O)O`, “inactive”. Same read-out and setting: with `O=c1[nH]cnc2c1ncn2[C@H]1CC[C@@H](CO)O1` the entry was “inactive”.

Read-out in another experiment: Intercellular Adhesion Molecule 1 (ICAM1), ICAM1 (gene 3383)
Kind of experiment: BSK_KF3CT_ICAM1: BioMAP Diversity Plus: KF3CT Assay for Intercellular Adhesion Molecule 1 (ICAM1) Biomarker Activity (AID 2283067). The settings on record: primary human keratinocytes with fibroblasts; actives raise or lower the signal. The procedure, abridged:
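Dose the keratinocyte/fibroblast co-culture, wait 24 h, measure ICAM-1 by ELISA, then fit increases or decreases against DMSO. Cytotoxicity is checked in parallel cultures by SRB total-protein staining.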
On to `OCc1c[nH]c2ccccc12`, for which the outcome was inactive. For `c1ccc2cc3ccccc3cc2c1`, the outcome was inactive. Take `COc1cc(C(C)C)c2c(c1)S(=O)(=O)N(COc1cc(=O)n3cccc(OCCN4CCCCC4)c3n1)C2=O`: the result was inactive.

As to `O=S(=O)(O)CCC(F)(F)C(F)(F)C(F)(F)C(F)(F)C(F)(F)C(F)(F)F`, the result was inactive. As for `Cc1nccn1-c1ccc(Sc2cccc(C3(C(N)=O)CCOCC3)c2)cc1`, the outcome was inactive. For `CC(C)CC(C)O` (configuration not stated), the result was inactive. Still for that read-out and setting: for `NC(=O)NN=Cc1ccc([N+](=O)[O-])o1` the value was “inactive”; for `c1ccc(C(O[C@@H]2CCCN(CCc3ccc4c(c3)OCO4)C2)c2ccccc2)cc1`, “inactive”; for `CCCCOC(=O)c1ccccc1`, “inactive”.

Regarding `FC(F)(F)C(F)(F)C(F)(F)C(F)(F)C(F)(F)C(F)(F)I`, the outcome was inactive. Turning to `NC(=O)N1c2ccccc2C=Cc2ccccc21`, the result was inactive. Turning to `Cc1nc(-c2ccccn2)ncc1C(=O)Nn1cc(C)c2cc(F)ccc21`, the outcome was inactive. With `O=C(O)[C@H](O)[C@@H](O)C(=O)O`, the result was inactive.

Consider `Cc1cccc(O)c1C`, for which the result was inactive. Same read-out and setting: for `C[Si](C)(C)C(F)(F)C(F)(F)C(F)(F)F` the value was “inactive”; for `CCOC(N)=O`, “inactive”; for `OC[C@H]1O[C@@H]2O[C@H]3[C@H](O)[C@@H](O)[C@@H](O[C@H]4[C@H](O)[C@@H](O)[C@@H](O[C@H]5[C@H](O)[C@@H](O)[C@@H](O[C@H]6[C@H](O)[C@@H](O)[C@@H](O[C@H]7[C@H](O)[C@@H](O)[C@@H](O[C@H]1[C@H](O)[C@H]2O)O[C@@H]7CO)O[C@@H]6CO)O[C@@H]5CO)O[C@@H]4CO)O[C@@H]3CO`, “inactive”. With `COc1cc2c(c(OC)c1OC)-c1ccc(OC)c(=O)cc1[C@@H](NC(C)=O)CC2`, the result was inactive. Same read-out and setting: with `OCCC(F)(F)C(F)(F)C(F)(F)C(F)(F)F` the entry was “inactive”; with `O=C(O)c1cccc(C(=O)O)c1`, “inactive”. Consider `CNC(C)=O`, for which the outcome was inactive. The same measure, in the same setting: for `CCCCCCCC1CCC(=O)O1` (configuration not stated) the value was “inactive”; for `O=C1CN(N=Cc2ccc([N+](=O)[O-])o2)C(=O)N1`, “inactive”. `COS(C)(=O)=O`: the outcome was inactive. With `S=P(N1CC1)(N1CC1)N1CC1`, the result was inactive. On to `C[C@@H](Oc1ccc(CNC(=O)c2cccnc2Oc2ccc3c(c2)OCO3)c(F)c1)C(=O)O`, for which the outcome was inactive. In the case of `O=c1[nH]cnc2c1ncn2[C@H]1CC[C@@H](CO)O1`, the outcome was inactive.

The values are drawn from PubChem BioAssay (EPA / NIEHS).
